Screen size: about 55,000 sequences; about 2,600 (4.7%) were called active. Rule as the data show it: active = GI50 up to about 1.1 µM and inactive = higher. A selection follows. Entries with a potency or affinity are not part of this list.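 Interpolation was linear, between the two tested concentrations surrounding the appropriate level; five concentrations were tested over 48 hours in 96-well plates. Abbreviation: GI50, concentration required for 50% inhibition of growth.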

In this assay the test system is OVCAR-4. The assay can be described thus: NCI tumour cell line growth inhibition, 48 h.
With “[Bis(aminomethyl)tetramethylenesilane]dichloropaltinum(II), CHEMBL2146205”, the GI50 is 59.8 µM.

Consider “[Bis(aminomethyl)tetramethylenesilane]tetrachloropaltinum(IV), CHEMBL2146189”, for which the GI50 is 19 µM.

As to CISPLATIN, CHEMBL11359, the GI50 is 1.49 µM. The result for “[Bis(aminomethyl)pentamethylenesilane]dichloropaltinum(II), CHEMBL2146202” reads 5.46 µM; that for “cis-Bis[[(trimethylsilyl)methyl]amino]tetrachloroplatinum(IV), CHEMBL2146191”, 5.53 µM; that for “[Bis(aminomethyl)pentamethylenesilane]tetrachloropaltinum(IV), CHEMBL2146204”, 18.6 µM.

The substance “[Bis(aminomethyl)dimethylsilane]tetrachloroplatinum(IV), CHEMBL2146190” gave a GI50 of 18.8 µM. The result for “[Bis(aminomethyl)dimethylsilane]dichloroplatinum (II), CHEMBL2146201” reads 45.8 µM. The result for “[Bis(aminomethyl)ethylmethylsilane]tetrachloroplatinum(IV), CHEMBL2146192” reads 10 µM; that for “mu-(1,7-nanodiamine-N,N')bis-(cis-aminedichloroplatimum (II)), CHEMBL2146215”, 40.8 µM; that for “[Bis(aminomethyl)diethylsilane]tetrachloroplatinum(IV), CHEMBL2146203”, 14.7 µM.
